Compound activity (PubChem BioAssay)
HSF-1 act – increases HSF-1 driven luciferase reporter signal; activation, % at 9 µM; hit rate 1.7% among 300,000; AID 504408; NIH3T3-HGL HSF-1 luciferase reporter, MG132, 8 h; 100% = twice DMSO control signal;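 active means mean replicate activation of at least 50% with a set share of replicates each reaching 50%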;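 further: 0% = median of the neutral control wells and 100% = twice that signal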
Wnt bcat act – activators of Wnt/beta-catenin signaling; Wnt/beta-catenin reporter cell assay, activator, plate reader; activation, % at 9.35 µM; hit rate 1.2% among 300,000; AID 743398; in the data active means activation above about 30%, passing the limit was not always enough;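 further: 0% = neutral control wells and 100% = positive control wells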
MITF act – increases MITF-driven TRPM1 promoter luciferase signal; SK-MEL-5 TRPM1-promoter luciferase, 24 h; % of positive control, neutral wells = 0; activation, % at 12.5 µM; hit rate 0.75% among 300,000;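 active means mean activation of at least 80% with every replicate also reaching 80%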;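 further: 0% = neutral control wells and 100% = parthenolide positive control wells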
SMARCA2 act – increases SMARCA2 function in MMTV reporter cells | MG213 cells, MMTV-luciferase reporter, dexamethasone, overnight | activation, % at 9.1 µM | hit rate 1% among 370,000 | AID 652017; in the data active means activation above about 7.8%;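 further: 0% = vehicle wells and 100% = reference activator wells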
HSF1 inhib – HSF1 inhibition | NIH3T3-HGL HSE-luciferase, MG132-induced, luminescence 8 h; active compounds read low | activity change, negative = inhibition, % at 7.5 µM (by protocol) | hit rate 0.77% among 300,000;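 active means more than half of replicate wells show activity change below -50%, luminescence cut by over half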;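 further: luciferase reports HSF-1 transcriptional activity via heat shock element; 0% = median of DMSO wells and -100% = zero luminescence signal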
esBAF inh – blocks esBAF chromatin remodeling in mouse ES cells. Bmi1-luciferase knock-in reporter, 24 h; 100% = twice the neutral-well signal. reporter increase, % at 12.5 µM. hit rate 2% among 350,000. AID 602393; in the data active means activation above about 40%;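 further: 0% = median of the plate's neutral control wells and 100% = double that signal; a rise in the Bmi1 reporter signal indicates esBAF inhibition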
* hit, by the source's call. Shown are actives, neighbours in structure and some others; about 4.3% of the full set was active somewhere.

How did O=C1NC(=O)/C(=C/c2ccc(O)cc2)S1 do in these assays?
HSF-1 act: 25; Wnt bcat act: inconclusive; MITF act: 27; SMARCA2 act: -1; HSF1 inhib: 9

Results for COC(=O)c1c(-c2ccc(F)cc2)csc1NC(=O)c1ccco1 ?
HSF-1 act: 31; MITF act: 118*; SMARCA2 act: 8; HSF1 inhib: 13

Results for CCc1ccc2nc(N3CCN(C(=O)C(C)(C)C)CC3)sc2c1 ?
HSF-1 act: 11; Wnt bcat act: 17; MITF act: 65; SMARCA2 act: -2; HSF1 inhib: 9; esBAF inh: inconclusive

What do the screens show for `NC(=O)C1CCCN(C(=O)c2ccc(-c3cccc(Cl)c3Cl)o2)C1` (centres undefined)?
Wnt bcat act: 38*; MITF act: 80; SMARCA2 act: 0; esBAF inh: 75*

What do the screens show for `Cc1ccc(C(=O)NCC#N)cc1`?
HSF-1 act: 3; Wnt bcat act: 0; MITF act: -5; SMARCA2 act: -2; HSF1 inhib: 0

How did Cc1cc(C)n(-c2nc3ccccc3nc2N2CCC(C)CC2)n1 do in these assays?
HSF-1 act: 13; MITF act: -12; SMARCA2 act: -2; HSF1 inhib: 0; esBAF inh: -14

How did S=C(Nc1ccc2nsnc2c1)N1CCCCCC1 do in these assays?
HSF-1 act: 62*; Wnt bcat act: 9; MITF act: 94*; SMARCA2 act: 3; HSF1 inhib: 41

How did Fc1ccccc1-c1n[nH]c(=S)n1N=Cc1cccc(OCc2ccccc2)c1 do in these assays?
SMARCA2 act: -4

How did Cc1ccc(-c2cc(C(=O)N3CCN(c4ccccc4O)CC3)c3ccccc3n2)cc1 do in these assays?
HSF-1 act: 17; Wnt bcat act: 16; MITF act: 35; SMARCA2 act: 1; HSF1 inhib: 11; esBAF inh: 55*

What do the screens show for `CCOc1ccc(-c2csc(NC(=O)c3ccco3)n2)cc1`?
HSF-1 act: 38; Wnt bcat act: 3; SMARCA2 act: 0; HSF1 inhib: 14; esBAF inh: 58*

How did Cc1c(C(=O)NCCc2ccccc2)oc2ccccc12 do in these assays?
HSF-1 act: 62*; Wnt bcat act: 0; MITF act: 55; SMARCA2 act: 6; HSF1 inhib: 32; esBAF inh: 11

Results for C[C@@H]1CN([C@@H](C)CO)C(=O)c2cccc(NC(=O)c3ccncc3)c2O[C@@H]1CN(C)S(=O)(=O)c1ccc(F)cc1 ?
esBAF inh: 2

How did Cc1cc(C(=O)COC(=O)c2ccc(NC(=O)CC#N)cc2)c(C)n1CC(F)(F)F do in these assays?
Wnt bcat act: 1; SMARCA2 act: 0; esBAF inh: 62*

What do the screens show for `O=C(Nc1cccc([N+](=O)[O-])c1)Nc1ccc2c(c1)OCCO2`?
HSF-1 act: inconclusive; Wnt bcat act: 10; MITF act: 90*; SMARCA2 act: -2; HSF1 inhib: 41

What do the screens show for `O=C(CSc1ccc(Cl)cc1)N1CCOCC1`?
HSF-1 act: 18; Wnt bcat act: 5; MITF act: 22; SMARCA2 act: -1; HSF1 inhib: -1; esBAF inh: 10

How did Cc1ccc(-c2cc(N)n(-c3ccccc3)n2)cc1 do in these assays?
HSF-1 act: 3; MITF act: 93*; SMARCA2 act: 4; HSF1 inhib: -6

Results for Cc1ccc(NNC2CC(=O)N(c3cccc(Cl)c3)C2=O)cc1 (centres undefined) ?
Wnt bcat act: -1; MITF act: 6; SMARCA2 act: 2

What do the screens show for `C[C@@H]1CN([C@@H](C)CO)C(=O)Cc2cc(NS(=O)(=O)c3cccs3)ccc2O[C@@H]1CN(C)Cc1ccccc1`?
esBAF inh: 4

What do the screens show for `CCc1noc(C)c1C(=O)NCCc1ccccc1`?
HSF-1 act: 15; Wnt bcat act: 34*; MITF act: 46; SMARCA2 act: 1; HSF1 inhib: 6

Results for c1ccc(CSc2ncnc3c2ncn3C2CCCCO2)cc1 (centres undefined) ?
Wnt bcat act: -4; MITF act: 100*; SMARCA2 act: 3; esBAF inh: 84*

How did Cc1ccc(-c2nc3ccc(Cl)cn3c2Cc2cccc(F)c2)cc1 do in these assays?
Wnt bcat act: 2; SMARCA2 act: 2; esBAF inh: 50*

How did Cc1cccc(-n2ncc3c(NCCCO)ncnc32)c1 do in these assays?
HSF-1 act: 34; Wnt bcat act: 40*; MITF act: 65; SMARCA2 act: 7.9*; HSF1 inhib: 13; esBAF inh: 21

Results for Cc1cc(C(=O)COC(=O)C2=COCCO2)c(C)n1-c1cccc(F)c1 ?
HSF-1 act: 11; Wnt bcat act: 2; MITF act: 107*; SMARCA2 act: 2; HSF1 inhib: 12; esBAF inh: 55*

How did C[C@H]1CN([C@@H](C)CO)C(=O)c2cc(NC(=O)Nc3ccc(F)cc3)ccc2O[C@@H]1CN(C)Cc1ccncc1 do in these assays?
esBAF inh: 2

How did c1ccc2c(c1)NC(c1ccncc1)n1c-2nc2ccccc21 (centres undefined) do in these assays?
HSF-1 act: 44; Wnt bcat act: 56*; MITF act: 28; SMARCA2 act: 6; HSF1 inhib: 11

What do the screens show for `Cc1ccc2nc(-c3ccc(NC(=O)CSc4nc(N)cc(=O)[nH]4)cc3)sc2c1`?
HSF-1 act: -4; Wnt bcat act: 56*; MITF act: 66; SMARCA2 act: 6; HSF1 inhib: 12; esBAF inh: inconclusive

How did Cn1ccc2cc(OCc3ccccc3)ccc21 do in these assays?
Wnt bcat act: 6; MITF act: 70; SMARCA2 act: 4; esBAF inh: 49*

Results for c1ccc(OCCNc2ccn3nc(-c4ccco4)cc3n2)cc1 ?
Wnt bcat act: -1; SMARCA2 act: 7; esBAF inh: 48*

How did COc1ccc(NC(=O)N(C)C[C@@H]2Oc3c(NS(=O)(=O)c4cccs4)cccc3C(=O)N([C@H](C)CO)C[C@@H]2C)cc1 do in these assays?
esBAF inh: 0

Results for O=C(/C=C/c1cccs1)c1ccc(NC(=O)c2cccc(Br)c2)cc1 ?
HSF-1 act: -44; Wnt bcat act: -1; MITF act: 33; SMARCA2 act: 0; HSF1 inhib: -30; esBAF inh: 6

Results for Cc1noc(C)c1NC(=O)N(C)C[C@@H]1Oc2c(NS(C)(=O)=O)cccc2C(=O)N([C@@H](C)CO)C[C@@H]1C ?
esBAF inh: 4

Results for O=C(Nc1ccc(N2CCN(C(=O)c3cccs3)CC2)cc1)c1ccccc1F ?
HSF-1 act: -4; Wnt bcat act: -3; MITF act: 4; SMARCA2 act: -2; HSF1 inhib: -7; esBAF inh: -1
